Measured values: PubChem BioAssay AID686978 (National Center for Advancing Translational Sciences (NCATS), 2013)
Screen size: about 420,000 compounds; about 64,000 (15%) were called active. Another 27% or so got no clear call; they are omitted. A selection follows. A number with no mark means an inactive call. Calls come from the whole dose curve; as a rule, active = well fitted inhibition curve with a large enough effect; inconclusive = small, poorly fitted or top-dose-only effect; inactive = flat fitted curve, though single readings scatter.

assay: qHTS for Inhibitors of human tyrosyl-DNA phosphodiesterase 1 (TDP1): qHTS in cells in absence of CPT; details: DT40 Tdp1-/- hTDP1 cells, no CPT, ATP luminescence, 48 h; activity change, negative = growth inhibition: at 46.2 µM (top of the series); note: nearly all actives have a fitted effect of over 55% in size
Summary of the method: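 No-CPT arm: Tdp1-/-;hTDP1 DT40 cells (400/well) plus compounds, incubated ≥48 hr at 37 °C. Readout CellTiter-Glo luminescence.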
% is set by controls: 0 for no effect and ±100 for the full control effect; potency is the fitted concentration of half-maximal effect.

Compound	activity change, negative = growth inhibition [%]	Potency
O=C(NCCC1CCCCN1S(=O)(=O)c1cccs1)C(=O)Nc1ccc(F)cc1F (centres undefined)	–	2.59 µM (active)
CN(C)CCN(C(=O)C1CCCCC1)c1nc2cc3c(cc2s1)OCO3	-3.74	–
O=C(c1ccc2c(c1)C(=O)N(c1ccc(Cl)cc1)C2=O)N1CCN(c2ccccn2)CC1	-13.2	–
O=C(NC1CCCCC1)n1c(=O)oc2cc(S(=O)(=O)N3CCCCC3)ccc21	-4.25	–
CCC1CCCCN1C(=S)NC(=O)c1ccco1 (centres undefined)	-15.4	–
CCc1ccc(-n2nnc(-c3nc(-c4ccccc4)no3)c2C)cc1	3.01	–
O=S(=O)(Nc1n[nH]c(C(F)(F)F)n1)c1ccccc1	0.294	–
c1ccc(-c2c[nH]c(-c3ccccc3)c2)cc1	-2.86	–
Cc1nc(CN2CCN(C(=O)CCc3nnc(Cc4c[nH]c5ccccc45)o3)CC2)cs1	-10.5	–
COc1ccc(-n2nc3c(N4CCC(C(=O)NCc5ccccc5)CC4)nnc(C)c3c2C)cc1	0.177	–
O=C(NC1CCN(C(=S)Nc2ccc(Cl)cc2)CC1)C1CCCCC1	-2.42	–
CCN(CC)CCCN1C(=O)C(=O)/C(=C(/O)c2c(C)nc3ccccn23)C1c1ccc(C)o1 (centres undefined)	-16.8	–
Cc1ccc(OCC(=O)Nc2ccc(N3CCN(C(=O)c4ccco4)CC3)cc2)c(C)c1	–	8.2 µM (active)
O=C(Cc1ccc(Br)cc1)NCCN1CCOCC1	-2.63	–
COc1ccc(-c2cc(-c3ccc(F)cc3)nc3c2COc2ccccc2-3)cc1	-23.6	–
Cc1cc(C)c2nc(-c3ccco3)cc(C(=O)O)c2c1	-19.2	–
CCOC(=O)N1CCN(S(=O)(=O)N2CCCC(C(=O)NCCCN3CCC(C)CC3)C2)CC1 (centres undefined)	21.8	–
N#C/C(=C1\CCCN1)c1nc(-c2ccccc2)cs1	-23.2	–
CCOC(=O)C1CCN(C(=O)Nc2ccc(C)c(Cl)c2)CC1	-18.4	–
COc1ccccc1N1CCN(c2ncnc3sc(C)c(-c4ccccc4)c23)CC1	-100	–
COc1ccccc1Cn1c(C)nnc1-c1cnn(C)c1N	8.14	–
Cc1ccccc1Nc1nc(N)nc(CSc2nnc3ccccn23)n1	2.48	–
COc1ccc(Cl)cc1N(CC(=O)N/N=C/c1ccc(OCC(N)=O)cc1)S(C)(=O)=O	-9.15	–
CCCCNC(=O)CSc1nccn1Cc1ccccc1	-16.4	–
CCCCC(=O)Nc1ccc2c(c1)C(=O)NC2=O	-19.1	–
COc1ccccc1-c1nnc(NC(=O)c2cccc(N3C(=O)CCC3=O)c2)o1	7.07	–

Compound	activity change, negative = growth inhibition [%]	Potency
CN1c2ccc(C=O)c3c(C=O)ccc(c23)N(C)C1(C)C	–	7.31 µM (active)
O=C(c1cccnc1NCc1ccccc1)N1CCOCC1	-11.3	–
O=C(CSc1ccccc1)Nc1cc(Cl)ccc1Oc1ccccc1	-19.9	–
Cc1nc(COc2cccc(Cl)c2)sc1C(=O)/C=C/N(C)C	-10.1	–
O=C(NNC(=O)C(O)c1ccccc1)NC1CCCCC1 (centres undefined)	9.61	–
COc1ccc(NC(=O)C2(C)Cc3c(-c4cccc(NC(C)=O)c4)ccnc3O2)cc1 (centres undefined)	–	1.16 µM (active)
CCN(c1ccccc1)S(=O)(=O)c1cc2c(cc1C)n(C)c(=O)c(=O)n2C	-14.4	–
CCCCC(=O)Nc1ccccc1N1CCN(c2ccc(F)cc2)CC1	–	16.4 µM (active)
O=C(CCc1ccc(O)cc1)NN=Cc1cc(Br)ccc1O	–	5.8 µM (active)
CCOC(=O)C1=C(c2ccccc2)O/C(=C(/C(=O)OC)C(F)(F)F)S1	-21.6	–
CC(C)C(=O)Nc1nnc(SCC(=O)N2C(C)CCCC2C)s1 (centres undefined)	-20.3	–
N#CCSc1ccccc1NC(=O)CN1C(=O)NC(CCc2ccccc2)C1=O (centres undefined)	-11.9	–
CC(C)CNC(=O)COC(=O)/C=C/c1ccccc1[N+](=O)[O-]	-0.949	–
CC(=O)Nc1nc(C)c(Cc2ccccc2)c(=O)[nH]1	3.66	–
CC(=O)Oc1ccc2c(=O)oc(-c3ccc([N+](=O)[O-])cc3)nc2c1	-3.77	–
O=C1Nc2ccc(Br)cc2/C1=N/N=C/C1=C(N2CCOCC2)C(=C\c2ccccc2)/CC1	–	23.1 µM (active)
COc1cc(NC(=O)C2=CC(c3ccc(C)cc3)=NS(=O)(=O)N2C)cc(OC)c1OC	-45.5	–
FC(F)(F)c1nnc2ccc(N3CCN(c4ccccc4)CC3)nn12	-23.8	–
CCCCCN1CC(O)=C(c2ccccc2)C1=N	-23.7	–
COc1cc(C2/C(=C(\O)c3ccc4c(c3)CC(C)O4)C(=O)C(=O)N2c2nnc(C)s2)cc(OC)c1OC (centres undefined)	11.4	–
O=C(Nc1ccccc1Cl)N1CCC(CN2CCCC2)CC1	-0.183	–
Cc1cc(C)n2nc(C(=O)Nc3cccc(S(=O)(=O)N4CCOCC4)c3)nc2n1	-4.7	–
CCN(CC)c1ccc(C(=O)Nn2c(C)nc3ccccc3c2=O)cc1	-17.2	–
O=c1cc(COc2cccc(C(F)(F)F)c2)nc2sc3c(n12)CCCC3	-5.11	–
COc1ccc(Cl)cc1C=CC=NNC(=O)c1ccncc1	-17.1	–
Cc1c(Cl)c([N+](=O)[O-])nn1CC(=O)NCCCN1CCOCC1	0.962	–

Compound	activity change, negative = growth inhibition [%]	Potency
O=c1nc(NO)ccn1C1CCCO1 (centres undefined)	-7.86	–
Cc1ccccc1OCC(=O)NNC(=O)c1cc(S(=O)(=O)N(C)C)ccc1N1CCCC1	-22.5	–
O=C(CN1CCCC1)Nc1sc2c(c1C(=O)Nc1ccccc1)CCCC2	-23.3	–
Cc1ccccc1CN1C(=O)CSCC1(C)C(=O)Nc1c(C)cccc1C (centres undefined)	-2.46	–
CC(C)C12CN3CC(C(C)C)(CN(C1)C3c1ccc(OCc3ccccc3)cc1)C2=O (centres undefined)	1.91	–
COC(=O)[C@@]1(Cc2ccc(F)cc2)[C@H]2c3cc(C(=O)N4CCCC4)n(Cc4ccc(OC(F)(F)F)cc4)c3C[C@H]2CN1C(=O)c1ccccc1	–	18.4 µM (active)
COc1cccc(N2CCN(C(=O)C3CCCN(S(=O)(=O)c4cnc[nH]4)C3)CC2)c1 (centres undefined)	-25	–
CCC(CC)C(=O)N1CCN(c2cccc(C)c2C)CC1	–	11.6 µM (active)
CC(C)(CSc1nncn1/N=C/c1ccco1)NS(=O)(=O)c1ccc(Cl)cc1	-25.2	–
COc1ccc(S(=O)(=O)N2CCCCCC2)cc1NC(=O)Cc1ccc(OC)c(OC)c1	-7.55	–
COC(=O)c1sc(C(F)(F)F)c(-c2ccccc2)c1S(=O)(=O)N(C)C	-2.69	–
CC(=O)Nc1ccc(S(=O)(=O)N2CCC(NC(=O)c3ccccc3)CC2)cc1	-9.1	–
CCOC(=O)C1=C(NC(=S)NC(=O)c2ccccc2)c2ccccc2CC1(C)C	-29	–
Cc1ccc(S(=O)(=O)N(C)C)cc1NC(=O)/C=C/c1cccs1	-25	–
c1ccc(C2c3[nH]c4ccccc4c3CCN2Cc2cccn2-c2cccnc2)nc1 (centres undefined)	–	5.8 µM (active)
O=c1cc(CCl)nc2scc(-c3ccccc3)n12	–	16.4 µM (active)
O=C(NCCc1cccc(F)c1)C1CC(O)CN1C(=O)Nc1ccccc1 (centres undefined)	-11.9	–
O=C(O)CCC(=O)NCc1ccc(C(=O)O)cc1	-29.7	–
Cc1cccc(NC(=O)CSC(N)=O)c1C	–	18.4 µM (active)
CCOc1ccc(N2CC(C(=O)NCc3ccccn3)CC2=O)cc1 (centres undefined)	-0.987	–
Cn1cc(CCC(=O)N2CCCC(C(=O)c3ccc(C(C)(C)C)cc3)C2)cn1 (centres undefined)	–	20.6 µM (active)
CCc1ccc(C(=O)NC(=S)Nc2ccccc2N2CCOCC2)cc1	-13.2	–
CCNC(=O)c1cccc(NC(=O)C2CC(=O)N(CCc3ccccc3)C2)c1 (centres undefined)	7.49	–
O=C(CSc1nc2ccc(Nc3nc(N4CCOCC4)nc(N4CCOCC4)n3)cc2s1)NCc1ccco1	–	13 µM (active)
c1ccc(CCN2CN=C(Nc3nc4ccccc4o3)NC2)cc1	-27.1	–
COc1cc(NC(=O)Cn2c(=O)n(Cc3ccco3)c(=O)c3oc4ccccc4c32)cc(OC)c1	-13.2	–

Compound	activity change, negative = growth inhibition [%]	Potency
CC/C(C)=N/Nc1nc2sc3c(c2c(=O)[nH]1)CC(C)(C)OC3	-26.6	–
Cc1ccc(-n2c(C)cc(C(=O)CN3C(=O)C(=O)N(C4CCCC4)C3=O)c2C)cc1	–	25.9 µM (active)
Cc1ccc(C)c(NC(=O)c2cc(-c3cc(C)cc(C)c3O)n[nH]2)c1	–	13 µM (active)
O=C(O)C(c1ccccc1)C1(O)CCCCC1 (centres undefined)	-7.94	–
Cc1nn(-c2ccccc2)c(C)c1NC(=O)COc1ccc(Cl)cc1Cl	–	9.2 µM (active)
COC(=O)c1c(-c2cccs2)csc1NC(=O)CSc1ncnc2sc(C)c(C)c12	–	20.6 µM (active)
Cc1csc(OCC(=O)Nc2ccc(C)c(C)c2)n1	-2.63	–
CCOC(=O)C1=C(c2ccccc2)N=C2SCC(=O)N2C1c1ccc(O)c(OC)c1 (centres undefined)	-16.8	–
Cc1cccc(C(=O)Nc2ccc(Oc3cnccn3)cc2)c1	8.2	–
COc1cc(N/C=C2\CC(=O)NC(C)=C2C#N)cc(OC)c1OC	–	25.9 µM (active)
O=C(Nc1ccc(OC(F)(F)F)cc1)c1ccc2c(c1)no[n+]2[O-]	–	3.66 µM (active)
CCN(C(=O)COC(=O)c1sccc1C)c1c(N)n(Cc2ccccc2)c(=O)[nH]c1=O	-24.8	–
Cc1cc(C(=O)OCC(=O)c2c(N)n(C)c(=O)n(C)c2=O)c(C)o1	-4.19	–
COC(=O)C1=C(C)NC(=O)/C1=C/c1ccc(CNS(=O)(=O)c2ccc(C)cc2)o1	-16.5	–
O=C(Oc1cc(OC(=O)c2ccccc2)c2c(c1)OC(c1ccc(OC(=O)c3ccccc3)c(OC(=O)c3ccccc3)c1)[C@@H](OC(=O)c1ccccc1)C2)c1ccccc1 (some centres undefined)	-1.82	–
COc1ccccc1CCNC(=O)c1cccn1-c1nnc(N2CCCCC2)s1	–	1.64 µM (active)
NNc1cccc(C=Cc2ccccc2)cc1=O	–	1.64 µM (active)
COc1cc(C(=O)Nc2cc(C(F)(F)F)ccc2-n2cncn2)cc(OC)c1OC	-28.2	–
COc1ccc(C(=O)NC2CC2)cc1OC1CCN(Cc2cnn(C)c2)CC1	4.43	–
COc1ccc(C(=O)N(C)CC(O)c2ccccc2)cc1OC1CCN(C(C)=O)CC1 (centres undefined)	18.6	–
CC(=O)c1cccc(NC(=O)[C@@H](NC(N)=O)C(C)C)c1	17.4	–
O=C(Nn1cnc2ccccc2c1=O)c1ccccc1	0.973	–
COc1cc(CNCc2cccs2)cc(Br)c1OC	-18.6	–
Cc1cc2ccccc2n1CCC(=O)O	7.92	–
C=CCOc1cccc(CNCc2cccnc2)c1	-2.47	–
CCOC(=O)N1CCN(C(=O)C2CCCN(c3ncnc4c3sc3cccc(F)c34)C2)CC1 (centres undefined)	–	6.51 µM (active)
